From publication PMC7862700, “An all-to-all approach to the identification of sequence-specific readers for epigenetic DNA modifications on cytosine” come the findings set out here.

Holding throughout (test): DAPPL (digital affinity profiling via proximity ligation, sequencing); 10 mM Tris-HCl pH 7.5, 50 mM NaCl, 1 mM DTT, 4% glycerol, room temperature, 30 min; GST-TFs on glutathione beads, 16-mer random dsDNA library, 0.1% formaldehyde crosslink after washing; high values mean tight binding
What all share (details): protein: recombinant; tags: N-terminal GST; dsDNA, one strand shown

One test has as its target T1, ERG (Homo sapiens, UniProt P11308 1-479).
T1 sequence: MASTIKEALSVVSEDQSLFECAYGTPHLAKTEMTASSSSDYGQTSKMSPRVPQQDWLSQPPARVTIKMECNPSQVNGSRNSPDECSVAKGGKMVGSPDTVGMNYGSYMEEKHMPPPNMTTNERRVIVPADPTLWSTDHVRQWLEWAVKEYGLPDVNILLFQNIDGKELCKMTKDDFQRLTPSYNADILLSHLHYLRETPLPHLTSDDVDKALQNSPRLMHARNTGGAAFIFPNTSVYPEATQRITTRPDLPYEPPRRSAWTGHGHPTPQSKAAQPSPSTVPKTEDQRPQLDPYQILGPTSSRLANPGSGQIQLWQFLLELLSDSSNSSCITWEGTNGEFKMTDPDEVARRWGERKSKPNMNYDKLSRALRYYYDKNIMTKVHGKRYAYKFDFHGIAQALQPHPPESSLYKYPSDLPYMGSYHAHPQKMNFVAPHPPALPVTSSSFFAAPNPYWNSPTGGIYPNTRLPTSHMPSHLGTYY
The method in brief: (§1)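 A tag-only sample was pooled with DNA-barcoded human transcription factors that had been expressed in yeast as GST fusions and captured on glutathione beads. The pools were incubated for 30 min at room temperature with 200 nmole of a random double-stranded 16-mer DNA library in Tris/NaCl/DTT/glycerol buffer, then washed, crosslinked with 0.1% formaldehyde, proximity-ligated (BsaI/T4 ligase, 1 h, 37 °C), PCR-amplified and sequenced on an Illumina NextSeq500. Binding signal is each hexamer's read frequency for a factor divided by its frequency for the tag-only sample.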

Another test addresses SPIB (Homo sapiens, UniProt Q01892 1-262). A digest of the protocol: as §1
For a further test, the target named is ETV5 (Homo sapiens, UniProt P41161 1-510). The method in brief:
as §1

The target in another test is T2, SPIC (Homo sapiens, UniProt Q8N5J4 1-248).
T2 sequence: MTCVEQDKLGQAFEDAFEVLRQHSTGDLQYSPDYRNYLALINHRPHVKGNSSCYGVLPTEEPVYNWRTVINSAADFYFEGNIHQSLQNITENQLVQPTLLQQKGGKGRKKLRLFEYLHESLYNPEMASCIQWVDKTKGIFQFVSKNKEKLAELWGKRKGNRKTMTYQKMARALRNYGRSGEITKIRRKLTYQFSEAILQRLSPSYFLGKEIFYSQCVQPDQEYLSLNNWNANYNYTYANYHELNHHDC
The method in brief:
as §1

A further test has as its target T3, SPDEF (Homo sapiens, UniProt O95238 1-335).
T3 sequence: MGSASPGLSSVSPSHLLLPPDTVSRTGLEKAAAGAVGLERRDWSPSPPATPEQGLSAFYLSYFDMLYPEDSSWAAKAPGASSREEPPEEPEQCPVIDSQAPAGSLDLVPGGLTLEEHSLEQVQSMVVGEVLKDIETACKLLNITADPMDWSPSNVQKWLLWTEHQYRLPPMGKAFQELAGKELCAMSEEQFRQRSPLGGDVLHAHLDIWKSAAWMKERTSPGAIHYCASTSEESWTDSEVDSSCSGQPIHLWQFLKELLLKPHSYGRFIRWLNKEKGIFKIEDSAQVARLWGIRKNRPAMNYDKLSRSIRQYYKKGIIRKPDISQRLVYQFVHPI
A digest of the protocol:
as §1

The target of a further test is T4, ETV3 (Homo sapiens, UniProt P41162-2 1-143).
T4 sequence: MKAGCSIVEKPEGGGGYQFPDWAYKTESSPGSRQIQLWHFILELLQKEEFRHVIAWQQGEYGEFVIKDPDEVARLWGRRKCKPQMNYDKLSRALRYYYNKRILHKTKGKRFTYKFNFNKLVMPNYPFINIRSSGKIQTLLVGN
The method in brief: as §1

Another test deals with T5, ELK1 (Homo sapiens, UniProt P19419 1-428).
T5 sequence: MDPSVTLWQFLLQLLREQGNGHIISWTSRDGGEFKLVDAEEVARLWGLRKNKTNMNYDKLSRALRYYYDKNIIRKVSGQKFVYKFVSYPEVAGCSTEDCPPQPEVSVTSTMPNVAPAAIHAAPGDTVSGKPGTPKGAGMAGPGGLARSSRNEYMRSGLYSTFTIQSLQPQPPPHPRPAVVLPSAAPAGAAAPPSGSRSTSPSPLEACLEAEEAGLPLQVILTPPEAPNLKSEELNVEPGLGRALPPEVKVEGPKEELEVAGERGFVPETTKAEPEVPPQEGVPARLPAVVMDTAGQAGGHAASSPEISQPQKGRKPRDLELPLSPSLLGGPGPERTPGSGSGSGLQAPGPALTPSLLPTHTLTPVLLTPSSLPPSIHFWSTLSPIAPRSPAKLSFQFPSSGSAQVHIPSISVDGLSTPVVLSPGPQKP
A digest of the protocol: as §1

A further test deals with ELF1 (Homo sapiens, UniProt P32519 1-619). The method in brief:
as §1

Another test addresses T6, ELK4 (Homo sapiens, UniProt P28324-2 1-405).
T6 sequence: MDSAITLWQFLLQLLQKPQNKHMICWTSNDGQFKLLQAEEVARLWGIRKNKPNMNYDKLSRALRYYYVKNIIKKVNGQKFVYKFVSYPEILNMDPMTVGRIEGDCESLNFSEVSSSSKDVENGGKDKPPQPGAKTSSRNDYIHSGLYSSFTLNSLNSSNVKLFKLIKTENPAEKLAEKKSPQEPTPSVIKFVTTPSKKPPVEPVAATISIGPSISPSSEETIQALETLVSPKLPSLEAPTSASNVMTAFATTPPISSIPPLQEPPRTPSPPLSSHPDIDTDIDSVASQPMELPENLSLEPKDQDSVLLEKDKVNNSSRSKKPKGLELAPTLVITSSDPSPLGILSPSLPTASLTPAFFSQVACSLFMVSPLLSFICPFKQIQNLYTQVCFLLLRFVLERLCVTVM
The method in brief:
as §1

A further test deals with T7, ELF3 (Homo sapiens, UniProt P78545 1-371).
T7 sequence: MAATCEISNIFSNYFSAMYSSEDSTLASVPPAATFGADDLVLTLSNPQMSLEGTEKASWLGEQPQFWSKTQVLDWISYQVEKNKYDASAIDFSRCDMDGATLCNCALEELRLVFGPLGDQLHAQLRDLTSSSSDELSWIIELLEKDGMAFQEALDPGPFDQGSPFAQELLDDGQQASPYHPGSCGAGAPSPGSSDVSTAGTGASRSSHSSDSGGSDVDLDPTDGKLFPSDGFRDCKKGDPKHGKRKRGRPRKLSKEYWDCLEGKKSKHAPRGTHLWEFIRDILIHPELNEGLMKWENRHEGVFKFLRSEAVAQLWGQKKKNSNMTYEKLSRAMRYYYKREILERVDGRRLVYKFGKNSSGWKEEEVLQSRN
The method in brief: as §1

The next test addresses T8, ERF (Homo sapiens, UniProt P50548 1-548).
T8 sequence: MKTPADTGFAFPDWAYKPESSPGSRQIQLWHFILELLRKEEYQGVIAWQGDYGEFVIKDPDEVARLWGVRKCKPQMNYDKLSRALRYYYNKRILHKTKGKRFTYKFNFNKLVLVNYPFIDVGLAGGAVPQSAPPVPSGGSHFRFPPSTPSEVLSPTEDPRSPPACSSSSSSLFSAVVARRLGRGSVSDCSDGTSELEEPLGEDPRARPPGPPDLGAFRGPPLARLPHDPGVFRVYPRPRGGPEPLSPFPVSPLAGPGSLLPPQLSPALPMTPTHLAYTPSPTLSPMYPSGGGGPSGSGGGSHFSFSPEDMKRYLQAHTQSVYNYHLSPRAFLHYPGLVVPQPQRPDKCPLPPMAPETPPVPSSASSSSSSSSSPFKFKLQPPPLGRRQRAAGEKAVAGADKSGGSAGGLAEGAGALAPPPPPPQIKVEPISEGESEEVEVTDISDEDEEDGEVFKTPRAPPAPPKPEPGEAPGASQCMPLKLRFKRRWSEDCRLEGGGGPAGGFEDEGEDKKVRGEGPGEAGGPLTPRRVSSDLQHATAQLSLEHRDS
The method in brief: as §1

Another test has as its target T9, ETS2 (Homo sapiens, UniProt P15036 1-469).
T9 sequence: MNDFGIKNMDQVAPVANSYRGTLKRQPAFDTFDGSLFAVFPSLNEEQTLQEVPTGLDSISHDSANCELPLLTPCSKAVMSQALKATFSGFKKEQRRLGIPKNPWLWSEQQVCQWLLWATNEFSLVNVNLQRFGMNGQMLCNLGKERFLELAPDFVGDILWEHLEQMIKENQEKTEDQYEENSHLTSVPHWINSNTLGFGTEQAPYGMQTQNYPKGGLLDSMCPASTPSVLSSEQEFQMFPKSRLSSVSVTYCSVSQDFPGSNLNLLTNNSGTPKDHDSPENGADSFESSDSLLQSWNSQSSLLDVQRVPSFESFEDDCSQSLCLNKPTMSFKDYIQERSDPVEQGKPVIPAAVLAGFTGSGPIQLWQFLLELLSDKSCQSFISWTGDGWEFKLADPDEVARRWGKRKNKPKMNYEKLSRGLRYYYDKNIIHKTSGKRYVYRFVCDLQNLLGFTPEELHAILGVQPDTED
A digest of the protocol: as §1

The target in the next test is T10, ETV7 (Homo sapiens, UniProt Q9Y603 1-341).
T10 sequence: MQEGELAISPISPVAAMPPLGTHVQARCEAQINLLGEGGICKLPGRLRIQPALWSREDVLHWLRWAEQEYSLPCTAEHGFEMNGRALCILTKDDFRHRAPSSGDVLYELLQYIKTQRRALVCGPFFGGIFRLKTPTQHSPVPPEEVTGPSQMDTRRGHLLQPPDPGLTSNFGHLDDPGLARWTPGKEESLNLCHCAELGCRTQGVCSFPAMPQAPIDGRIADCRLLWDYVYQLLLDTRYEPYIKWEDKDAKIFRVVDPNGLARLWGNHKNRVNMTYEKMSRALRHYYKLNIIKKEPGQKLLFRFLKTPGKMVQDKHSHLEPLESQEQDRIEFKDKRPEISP
The method in brief:
as §1

The target in a further test is T11, EHF (Homo sapiens, UniProt Q9NZC4 1-300).
T11 sequence: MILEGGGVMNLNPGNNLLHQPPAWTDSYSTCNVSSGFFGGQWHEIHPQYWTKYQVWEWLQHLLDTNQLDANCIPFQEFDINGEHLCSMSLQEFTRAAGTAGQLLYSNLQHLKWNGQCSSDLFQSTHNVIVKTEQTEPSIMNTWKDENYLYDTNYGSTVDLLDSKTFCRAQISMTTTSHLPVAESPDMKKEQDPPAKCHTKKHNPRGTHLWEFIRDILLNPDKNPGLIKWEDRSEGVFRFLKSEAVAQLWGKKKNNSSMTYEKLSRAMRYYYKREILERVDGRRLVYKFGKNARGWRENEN
A digest of the protocol:
as §1

A further test has as its target T12, ELK3 (Homo sapiens, UniProt P41970 1-407).
T12 sequence: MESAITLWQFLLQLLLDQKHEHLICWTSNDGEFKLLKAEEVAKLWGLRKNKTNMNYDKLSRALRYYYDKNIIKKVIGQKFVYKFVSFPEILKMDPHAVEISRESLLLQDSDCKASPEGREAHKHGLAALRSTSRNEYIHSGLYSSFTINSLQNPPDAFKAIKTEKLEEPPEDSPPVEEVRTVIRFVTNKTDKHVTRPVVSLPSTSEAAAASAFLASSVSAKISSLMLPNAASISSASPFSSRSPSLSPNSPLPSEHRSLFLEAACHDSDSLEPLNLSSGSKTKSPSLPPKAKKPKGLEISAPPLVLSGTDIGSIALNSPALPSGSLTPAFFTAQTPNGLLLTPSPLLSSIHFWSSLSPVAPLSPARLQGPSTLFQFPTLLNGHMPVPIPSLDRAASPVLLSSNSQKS
The method in brief: as §1

Sequence of ETV5 (P41161 whole entry): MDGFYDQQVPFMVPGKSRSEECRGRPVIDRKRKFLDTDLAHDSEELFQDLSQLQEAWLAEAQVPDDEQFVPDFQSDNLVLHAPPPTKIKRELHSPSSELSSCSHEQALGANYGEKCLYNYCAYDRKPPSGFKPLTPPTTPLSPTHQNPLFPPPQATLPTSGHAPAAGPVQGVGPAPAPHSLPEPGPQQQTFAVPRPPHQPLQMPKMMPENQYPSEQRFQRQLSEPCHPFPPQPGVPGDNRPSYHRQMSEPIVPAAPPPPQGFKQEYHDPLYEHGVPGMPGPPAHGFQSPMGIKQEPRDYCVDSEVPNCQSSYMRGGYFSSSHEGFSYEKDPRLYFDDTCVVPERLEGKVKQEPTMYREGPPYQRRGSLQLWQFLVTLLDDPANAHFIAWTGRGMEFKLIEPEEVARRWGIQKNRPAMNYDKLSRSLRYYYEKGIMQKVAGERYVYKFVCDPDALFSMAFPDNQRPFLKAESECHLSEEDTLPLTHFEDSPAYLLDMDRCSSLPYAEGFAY
Sequence of ELF1 (P32519 whole entry): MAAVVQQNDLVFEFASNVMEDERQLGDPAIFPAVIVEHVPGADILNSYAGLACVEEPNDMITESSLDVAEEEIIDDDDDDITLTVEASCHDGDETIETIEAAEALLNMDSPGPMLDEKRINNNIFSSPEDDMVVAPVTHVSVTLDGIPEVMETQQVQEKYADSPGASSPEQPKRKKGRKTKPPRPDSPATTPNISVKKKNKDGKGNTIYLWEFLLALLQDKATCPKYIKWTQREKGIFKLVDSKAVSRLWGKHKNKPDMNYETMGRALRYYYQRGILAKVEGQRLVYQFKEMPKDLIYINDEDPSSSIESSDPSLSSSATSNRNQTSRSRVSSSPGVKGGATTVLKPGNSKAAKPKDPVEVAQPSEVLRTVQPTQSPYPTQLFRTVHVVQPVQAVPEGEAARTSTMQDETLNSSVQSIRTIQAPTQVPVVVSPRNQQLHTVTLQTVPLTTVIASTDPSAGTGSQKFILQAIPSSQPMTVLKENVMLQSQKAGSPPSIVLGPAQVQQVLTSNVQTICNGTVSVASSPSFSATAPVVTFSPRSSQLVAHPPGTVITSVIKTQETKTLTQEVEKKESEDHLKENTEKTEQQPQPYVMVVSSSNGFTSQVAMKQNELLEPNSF
Sequence of SPIB (Q01892 whole entry): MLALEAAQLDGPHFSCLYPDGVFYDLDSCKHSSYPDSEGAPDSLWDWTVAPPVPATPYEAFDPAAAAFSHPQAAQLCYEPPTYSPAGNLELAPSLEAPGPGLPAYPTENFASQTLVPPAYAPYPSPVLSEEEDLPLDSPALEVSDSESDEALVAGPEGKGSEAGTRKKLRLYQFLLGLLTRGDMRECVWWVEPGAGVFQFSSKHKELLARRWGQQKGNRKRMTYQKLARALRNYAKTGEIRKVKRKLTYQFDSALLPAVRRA

Consider ATCCGT, for which the binding signal with ERG is 1.04 fold enrichment (6-mer frequency, TF over GST control); with SPIB, 1.1 fold enrichment (6-mer frequency, TF over GST control); with ETV5 it was 1.05 fold enrichment (6-mer frequency, TF over GST control); with SPIC, 1 fold enrichment (6-mer frequency, TF over GST control); in the test with SPDEF it was 1.41 fold enrichment (6-mer frequency, TF over GST control); in the test with ETV3, 1.04 fold enrichment (6-mer frequency, TF over GST control).
For CATAGT, the binding signal was 1.03 fold enrichment (6-mer frequency, TF over GST control) with ELK1; 1.01 fold enrichment (6-mer frequency, TF over GST control) with ELF1; 1.01 fold enrichment (6-mer frequency, TF over GST control) in the test with ETV5; 1.14 fold enrichment (6-mer frequency, TF over GST control) with ELK4; 1.07 fold enrichment (6-mer frequency, TF over GST control) with ELF3; 1.13 fold enrichment (6-mer frequency, TF over GST control) with ERF. Further, the binding signal is 1.03 fold enrichment (6-mer frequency, TF over GST control) with ETS2 and 1.11 fold enrichment (6-mer frequency, TF over GST control) with ETV7.
As to AGTTAC, the binding signal with ERG was 1 fold enrichment (6-mer frequency, TF over GST control); with EHF, 1.02 fold enrichment (6-mer frequency, TF over GST control); in the test with ELK3 it was 1.03 fold enrichment (6-mer frequency, TF over GST control); with ETV5, 1.05 fold enrichment (6-mer frequency, TF over GST control); in the test with SPIC, 1.1 fold enrichment (6-mer frequency, TF over GST control); with ERF, 1.01 fold enrichment (6-mer frequency, TF over GST control).
